# Compound activity: PubChem, National Center for Advancing Translational Sciences (NCATS)
# KB-3-1 tox – KB-3-1 parental cell cytotoxicity. KB-3-1 viability, CellTiter-Glo ATP luminescence, 72 h. Potency, µM (top dose mostly 46.1 µM), usual class: cytotoxic. actives 1.4% (n = 400,000); further: nearly all actives have a fitted effect of over 60% in size
#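 Viability of parental KB-3-1 cells, measured by CellTiter-Glo luminescence, followed a 72 h incubation at 37 °C with pinned compounds in phenol-red-free DMEM containing 10% FBS.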
# KB-V1 cytotox – KB-V1 MDR subline cytotoxicity; KB-V1 MDR cells viability, CellTiter-Glo, 72 h; actives 3.4% (n = 400,000); Potency, µM (series often up to 46.1 µM), usual class: cytotoxic; further: nearly all actives have a fitted effect of over 60% in size
#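 Compound-treated KB-V1 multidrug-resistant cells, 72 h, 37 degrees C; viability by CellTiter-Glo. Fitted qHTS curves give the values.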
# DT40 TDP1 CPT – DT40-hTDP1 cell growth loss with CPT; chicken DT40 Tdp1-/-;hTDP1 cells + 20 nM CPT, ATP luminescence, 48 h; Potency, µM (highest dose often 46.2 µM), without a hit: at the top dose activity change, negative = growth inhibition, most hits filed as inhibitors; actives 12% (n = 420,000); AID 686979; further: nearly all actives have a fitted effect of over 55% in size
#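 Cell growth measured by CellTiter-Glo luminescence after a minimum 48 h, 37 C compound exposure with 20 nM CPT in Tdp1-knockout DT40 cells stably expressing hTDP1, seeded 400/well; qHTS titration format.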
# HT1080 IDH1KD tx – toxicity to HT-1080 IDH1 knockdown cells (counter line). AID 686971. actives 2% (n = 360,000). Potency, µM (top dose mostly 46.1 µM), for inactives: at the top dose activity, negative = toxicity, actives largely listed as cytotoxic. HT-1080 IDH1 knockdown viability, ATP luminescence, 48 h;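 further: 0% = DMSO wells and -100% = cell-free medium wells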
#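 In this qHTS, HT-1080 cells depleted of IDH1 are exposed for 48 h at 37 °C to compound titrations. Toxicity is scored from CellTiter-Glo luminescence, with DMSO as full viability and medium alone as none.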
# HT1080-NT tox – kills 2HG-producing HT-1080-NT fibrosarcoma cells | HT-1080-NT fibrosarcoma viability, CellTiter-Glo ATP luminescence, 48 h | AID 686970 | actives 1.6% (n = 360,000) | Potency, µM (doses to about 46.1 µM), without a hit: at the highest dose activity, negative = less viability, hits mostly cytotoxic;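 further: NT is the 2HG producing partner of a matched IDH1 knockdown line; 0% = DMSO-treated cells and -100% = media-only wells without cells; nearly all actives have a fitted effect of over 55% in size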
#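 750 cells/well, RPMI + 5% FBS; 2 h settle, compound pin-transfer, 48 h at 37 degrees C. CellTiter-Glo 10 min RT, luminescence. Normalized to DMSO and media-only wells.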
# DT40 TDP1 no CPT – qHTS for Inhibitors of human tyrosyl-DNA phosphodiesterase 1 (TDP1): qHTS in cells in absence of CPT; DT40 Tdp1-/- hTDP1 cells, no CPT, ATP luminescence, 48 h; Potency, µM (top dose mostly 46.2 µM), without a hit: at the top dose activity change, negative = growth inhibition, hits mostly inhibitors; actives 15% (n = 420,000); further: nearly all actives have a fitted effect of over 55% in size
#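 Compound effects on proliferation are scored in DT40 Tdp1-/-;hTDP1 cells in the absence of CPT. ATP levels (CellTiter-Glo luminescence) are recorded after a ≥48 hr, 37 °C incubation.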
# An asterisk follows results filed as active; i = inactive; ? = inconclusive; nt = no result shown; [ ] = another dose, or the depositor's remark. A selection: hits, their analogues and other compounds. The true share with any hit is near 19%. The call rests on the fitted dose curve; in most records, active means well fitted curve in the direction sought with a large enough effect; inconclusive means small, poorly fitted or top-dose-only effect, or another doubt; inactive means no such curve, though single readings can be large; an effect the other way counts as inactive or inconclusive. Unless noted, on the % scale 0 is the no-effect control and ±100 the full control effect; potency means the concentration at half of the fitted maximal effect.
SMILES,KB-3-1 tox,KB-V1 cytotox,DT40 TDP1 CPT,HT1080 IDH1KD tx,HT1080-NT tox,DT40 TDP1 no CPT
CC(C)N1C(=O)S/C(=C\c2ccc(-c3ccc(Cl)c(C(=O)O)c3)o2)C1=O,i,i,?,-17.1%,-23.1%,?
Cc1ccccc1Cn1c(=O)n(CC2CCC(C(=O)N3CCC(C)CC3)CC2)c(=O)c2sccc21 (configuration not stated),?,?,23.1µM*,nt,nt,16.4µM*
CCOCc1cnc(C)nc1NCC(=O)c1c(C)[nH]c2cc(C)ccc12,16.4µM*,i,?,-1.9%[9.24 µM],?,-27.9%
O=C(CN1C(=O)CCc2cc(S(=O)(=O)N3CCCCC3)ccc21)NCc1ccc(Cl)cc1,i,i,20.6µM*,nt,nt,14.6µM*
COc1ccc(N(C(=O)c2ccco2)S(=O)(=O)c2cc(Cl)c(Cl)cc2Cl)cc1,i,i,18.4µM*,?,?,?
CCCCCC(=O)NC(NC(=S)Nc1ccc(S(N)(=O)=O)cc1)C(Cl)(Cl)Cl (configuration not stated),i,i,3.1%,?,?,-5.2%
O=C(O)c1nn(CCOc2ccc(Br)cc2)c(=O)c2ccccc12,i,i,-2.4%,-1.9%,2.8%,1.1%
Cc1cccc(C)c1NS(=O)(=O)c1cc2c3c(c1)CC(=O)N3CCC2,i,i,-23.9%,13.3%,0.6%,21.2%
COc1cc(SC)ccc1C(=O)Nc1c(C)cccc1C,i,?,?,10.8%,4.7%,13µM*
Cc1cc(=O)n(C)c(=O)n1CCCCCOc1cccc([N+](=O)[O-])c1,i,8.2µM*,?,6.1%,0.9%,?
COc1cc2oc(=O)cc(-c3ccc(-c4ccc(N(C)C)cc4)cc3)c2c(OC)c1OC,i,i,?,-5.1%,-2.1%,?
Cc1cnc(C)c(Nc2nc(C(N)c3ccccc3)cs2)n1 (configuration not stated),i,i,?,?,?,?
CC(Nc1ccc(-c2nc(-c3ccncc3)no2)cc1[N+](=O)[O-])c1ccccc1 (configuration not stated),i,i,-17.8%,nt,nt,-21.3%
Cc1ccnn1-c1ccc(C(=O)NCc2ccccc2CN2CCOCC2)cc1,i,i,20.6µM*,0.1%,7.7%,18.4µM*
c1ccc(CC2CCN(c3ncnc4sccc34)CC2)cc1,i,i,5.17µM*,?,11.6µM*,2.59µM*
CCc1cccc2c(C#N)cn(CCOc3ccccc3OC)c12,i,?,?,-25.3%,-19.5%,?
CCOc1ccccc1NC(=O)C(OC(=O)c1cnccn1)c1ccccc1 (configuration not stated),i,18.4µM*,-12.7%,2.3%,10.0%,-14.6%
COc1cccc(-c2ccc3c(c2)C2CC3CCN2C(C)=O)c1 (configuration not stated),i,i,-1.7%,0.6%,-3.1%,?
COc1cc2nc(N3CCN(c4cc(C)ccc4C)CC3)nc(N)c2cc1OC,?,?,8.2µM*,2.59µM*,2.59µM*,7.31µM*
O=C(Nc1cccc(F)c1)c1ccc(S(=O)(=O)N2CCCCC2)cc1,i,?,?,6.4%,-1.7%,?
CC(C)N1C(=O)CCN(C=O)c2ccccc21,i,i,5.9%,9.4%,8.0%,2.2%
O=C(NCc1cccc(F)c1)c1ccc(-n2cnc3cccnc32)cc1,i,i,?,nt,nt,?
Cc1cc(C)c2c(c1)[C@@H]1C=CC[C@@H]1[C@H](c1ccc(S(=O)(=O)N3CCOCC3)cc1)N2,i,i,16.4µM*,4.4%,3.5%,18.4µM*
CC(C)Cn1c(=O)c2ccccc2n2c(CCC(=O)Nc3cccc(Cl)c3)nnc12,nt,nt,?,nt,nt,16.4µM*
Cc1cc(O)ccc1NC(=S)NC(=O)c1cncc(Br)c1,i,?,14.6µM*,?,-14.1%,16.4µM*
SMILES,KB-3-1 tox,KB-V1 cytotox,DT40 TDP1 CPT,HT1080 IDH1KD tx,HT1080-NT tox,DT40 TDP1 no CPT
COc1cc(NC(=O)c2ccnc(N)c2)cc(C(=O)Nc2cccc(C(F)(F)F)c2)c1,i,?,23.1µM*,14.6%,?,20.6µM*
Cc1c(CN2CCC(CO)(CCOc3ccccc3)CC2)[nH]c2c(Cl)cccc12,?,?,?,18.4µM*,20.6µM*,?
Oc1ccc(NCc2ccccc2OCc2ccccc2Cl)cc1,nt,nt,14.6µM*,nt,nt,5.17µM*
CNC(=O)C1CCN(S(=O)(=O)c2c(C)noc2/C=C/c2cccc(OC)c2)CC1,i,i,2.5%,-3.8%,-2.4%,-14.8%
O=C(Nc1ccc(F)cc1)N[C@@H]1CC[C@@H](CCn2cc(-c3ccc(F)cc3)nn2)O[C@@H]1CO,i,i,?,16.3%,9.7%,-4.2%
CCOC(=O)c1[nH]c(C)c(C(=O)OC)c1C,i,i,3.0%,15.2%,5.8%,8.2%
Cc1ccc(OCC(O)CN2C(=O)NC(C)(C)C2=O)c(C)c1 (configuration not stated),i,i,-12.9%,-2.6%,-0.5%,25.1%
CCOC(=O)Cn1c(=O)n(C2CCCCC2)c2nc(-c3ccc(OCC)cc3)nc(C(N)=O)c21,18.4µM*,?,nt,nt,nt,nt
CN(CC(=O)Nc1ccccc1Cl)C(=O)c1cccc(S(=O)(=O)N2CCN(Cc3ccccc3)CC2)c1,i,?,11.6µM*,-6.4%,20.6µM*,9.2µM*
